The record followed here is PubChem BioAssay (Tox21).

Unmarked numbers belong to inactive results. Active and inactive are the calls of the source. Unless noted, calls come from the whole dose curve; as a rule, active = well fitted curve in the direction sought with a large enough effect in the repeat runs; inconclusive = weak or mixed curves; inactive = no such curve, though single readings can be large; an effect the other way counts as inactive or inconclusive.

Assay [1] in a line: qHTS assay to test for compound auto fluorescence at 535 nm (green) in HEK293 cells (AID 720680). Note: % is set by controls: 0 for no effect and ±100 for the full control effect.
Assay [2] in a line: qHTS assay to test for compound auto fluorescence at 460 nm (blue) in HEK293 cell free culture (AID 720681). Note: % is set by controls: 0 for no effect and ±100 for the full control effect. Summed up:
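Blue fluorescence (Ex 405/Em 460 nm, triamterene-equivalent) was read immediately after pin transfer of compound or DMSO into medium (DMEM, 10% FBS) without cells.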
For orientation: Quantitative high-throughput screening tests each substance at several concentrations.

A short description of assay [3]: qHTS assay to test for compound auto fluorescence at 535 nm (green) in HEK293 cell free culture (AID 720682). Note: % is set by controls: 0 for no effect and ±100 for the full control effect. Summed up:
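Green-channel intensity (Ex/Em 485/535 nm) was recorded from compound-treated wells containing only DMEM with 10% FBS. Fluorescein provided the equivalency standard.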

A short description of assay [4]: qHTS assay to test for compound auto fluorescence at 590 nm (red) in HEK293 cell free culture (AID 720683). Note: % is set by controls: 0 for no effect and ±100 for the full control effect. A digest of the protocol: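 Red-channel autofluorescence of compounds in culture medium (DMEM, 10% FBS), no cells, measured at 540/590 nm. Rose Bengal sodium is the reference fluorophore for equivalence.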
Assay [5] is described as follows: qHTS assay to test for compound auto fluorescence at 590 nm (red) in HepG2 cell free culture (AID 720684). Note: % is set by controls: 0 for no effect and ±100 for the full control effect. Summed up:
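Plate contents were MEM with 10% FBS plus test compound or DMSO, no cells. Fluorescence was recorded with 540 nm excitation and 590 nm emission.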

Assay [6] can be described thus: qHTS assay to test for compound auto fluorescence at 460 nm (blue) in HepG2 cell free culture (AID 720685). Note: % is set by controls: 0 for no effect and ±100 for the full control effect. Summed up: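 Compound (23 nL) or DMSO pinned into cell-free MEM with 10% FBS; blue fluorescence read at 405/460 nm excitation/emission, expressed as auto-fluorescence equivalency to triamterene.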
The nature of assay [7]: qHTS assay to test for compound auto fluorescence at 535 nm (green) in HepG2 cell free culture (AID 720686). Note: % is set by controls: 0 for no effect and ±100 for the full control effect.
Assay [8] in a line: qHTS assay to test for compound auto fluorescence at 460 nm (blue) in HepG2 cells (AID 720687). Note: % is set by controls: 0 for no effect and ±100 for the full control effect. A digest of the protocol: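 Blue-channel autofluorescence (Ex/Em 405/460 nm, triamterene-equivalent) was measured after 1 hr compound exposure at 37 C, 5% CO2. Cells were HepG2, plated overnight at 37 C in MEM plus 10% FBS.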
Assay [9] addresses Glucocorticoid receptor (Homo sapiens) (UniProt P04150). As to the kind of experiment: qHTS assay to identify small molecule agonists of the glucocorticoid receptor (GR) signaling pathway (AID 720691; active = well fitted activation curve with a large enough effect in the signal ratio in the repeat runs, not every such curve was filed as active; inconclusive = weak or mixed curves, or effect the other way; inactive = no such curve, though single readings can be large or run the other way; the % refers to the signal ratio; note: potency is the fitted concentration of half-maximal effect). A digest of the protocol:
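qHTS in GR-bla HeLa cells: 4 h settling at 37 C/5% CO2, 18 h compound incubation at 37 C, 2 h LiveBLAzer B/G FRET substrate at room temperature, fluorescence intensity measured.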

Assay [10] is described as follows: qHTS assay to identify small molecule antagonists of the glucocorticoid receptor (GR) signaling pathway - cell viability counter screen (AID 720693). Note: % is set by controls: 0 for no effect and ±100 for the full control effect; nearly all actives have a fitted effect of over 55% in size.
Assay [11] in a line: qHTS assay for identifying genotoxic compounds that show differential cytotoxicity against isogenic chicken DT40 cell lines with known DNA damage response pathways - wild type cell line (AID 743012). Note: % is set by controls: 0 for no effect and ±100 for the full control effect; nearly all actives have a fitted effect of over 60% in size. Summed up: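 First, wild type DT40 cells were plated at 300 per well and equilibrated about 0.5 h at 37 C/5% CO2. Next, compounds in DMSO were added and exposure lasted 40 h. Finally, CellTiter-Glo was added for 30 min at room temperature and luminescence recorded.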

Assay [12] in a line: qHTS assay for identifying genotoxic compounds that show differential cytotoxicity against isogenic chicken DT40 cell lines with known DNA damage response pathways - Rad54/Ku70 mutant cell line (AID 743015). Note: nearly all actives have a fitted effect of over 60% in size. Note: potency is the fitted concentration of half-maximal effect.
Assay [13] can be described thus: qHTS assay to identify small molecule antagonists of the androgen receptor (AR) signaling pathway - cell viability counter screen (AID 743033; note: % is set by controls: 0 for no effect and ±100 for the full control effect; nearly all actives have a fitted effect of over 45% in size).
Assay [14] in a line: qHTS assay to identify small molecule antagonists of the androgen receptor (AR) signaling pathway using the MDA cell line - cell viability counter screen (AID 743041; note: % is set by controls: 0 for no effect and ±100 for the full control effect; nearly all actives have a fitted effect of over 45% in size). Summed up: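 R1881-driven MDA-kb2 AR-luc cells, 3,000/well, were dosed with library compounds for 16 h; cell health came from CellTiter-Fluor fluorescence in the reporter wells.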
Assay [15] is described as follows: qHTS assay for identifying genotoxic compounds that show differential cytotoxicity against isogenic chicken DT40 cell lines with known DNA damage response pathways - Rev3 mutant cell line (AID 743014). Note: % is set by controls: 0 for no effect and ±100 for the full control effect; nearly all actives have a fitted effect of over 55% in size.
For assay [16], the target named is Glucocorticoid receptor (Homo sapiens) (UniProt P04150). As to the kind of experiment: qHTS assay to identify small molecule antagonists of the glucocorticoid receptor (GR) signaling pathway (AID 720692; active = well fitted inhibition curve with a large enough effect in the signal ratio in the repeat runs, not every such curve was filed as active; inconclusive = weak or mixed curves, or effect the other way; inactive = no such curve, though single readings can be large or run the other way; the % refers to the signal ratio; note: % is set by controls: 0 for no effect and ±100 for the full control effect). Summed up: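 Inhibition of glucocorticoid signalling is measured in HeLa cells with a GRE-controlled beta-lactamase reporter; cells are co-treated with compound and 5 nM dexamethasone (final) for 18 h before FRET substrate readout.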
Sequence of Glucocorticoid receptor (Homo sapiens) (P04150 whole entry, looked up): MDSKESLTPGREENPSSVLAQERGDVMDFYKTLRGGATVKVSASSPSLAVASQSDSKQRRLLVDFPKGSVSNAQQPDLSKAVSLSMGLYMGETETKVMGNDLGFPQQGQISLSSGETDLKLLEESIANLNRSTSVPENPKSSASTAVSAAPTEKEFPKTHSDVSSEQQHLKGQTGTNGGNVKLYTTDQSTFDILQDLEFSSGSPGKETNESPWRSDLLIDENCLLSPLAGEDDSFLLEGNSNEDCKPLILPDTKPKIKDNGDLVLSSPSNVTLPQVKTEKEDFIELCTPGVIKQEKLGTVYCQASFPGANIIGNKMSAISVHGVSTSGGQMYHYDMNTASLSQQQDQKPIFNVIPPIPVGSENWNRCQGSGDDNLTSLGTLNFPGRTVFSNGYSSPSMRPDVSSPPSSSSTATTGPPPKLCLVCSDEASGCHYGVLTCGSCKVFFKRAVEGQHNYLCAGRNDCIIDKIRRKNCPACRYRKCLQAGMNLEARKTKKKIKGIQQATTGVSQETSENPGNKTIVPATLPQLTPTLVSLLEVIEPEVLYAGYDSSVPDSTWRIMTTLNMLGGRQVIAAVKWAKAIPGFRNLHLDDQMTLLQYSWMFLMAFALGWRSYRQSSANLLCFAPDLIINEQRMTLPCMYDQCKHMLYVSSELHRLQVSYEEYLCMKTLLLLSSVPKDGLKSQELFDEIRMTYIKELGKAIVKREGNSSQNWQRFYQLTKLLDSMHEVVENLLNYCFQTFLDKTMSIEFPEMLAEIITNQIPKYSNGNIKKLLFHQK

Assay [17] concerns the target Androgen receptor (Homo sapiens) (UniProt P10275). As to the kind of experiment: qHTS assay to identify small molecule antagonists of the androgen receptor (AR) signaling pathway (AID 743035; active = well fitted inhibition curve with a large enough effect in the signal ratio in the repeat runs, not every such curve was filed as active; inconclusive = weak or mixed curves, or effect the other way; inactive = no such curve, though single readings can be large or run the other way; the % refers to the signal ratio; note: potency is the fitted concentration of half-maximal effect). Summed up: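 Beta-lactamase FRET read (2 h RT incubation with LiveBLAzer B/G) following 16 h of compound plus R1881 treatment of AR-UAS-bla HEK293 cells, which had been pre-incubated 4 h at 37C.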

Assay [18] shares this target. As to the kind of experiment: qHTS assay to identify small molecule agonists of the androgen receptor (AR) signaling pathway using the MDA cell line (AID 743040; note: potency is the fitted concentration of half-maximal effect; nearly all actives have a fitted effect of over 20% in size). A digest of the protocol: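 After a 5 h incubation at 37C and 0% CO2, MDA-kb2 reporter cells were dosed with compounds in DMSO and kept 16 h under the same conditions. Luciferase activity was then read as luminescence with ONE-Glo.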

The target is the same in assay [19]. Kind of assay: qHTS assay to identify small molecule antagonists of the androgen receptor (AR) signaling pathway using the MDA cell line (AID 743042; note: % is set by controls: 0 for no effect and ±100 for the full control effect; nearly all actives have a fitted effect of over 55% in size). Summed up:
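Antagonist mode: compounds plus R1881 agonist added to MDA-kb2 AR-luc cells, incubated 16 h at 37C. Luciferase reporter luminescence quantified, with multiplexed CellTiter-Fluor readout for cell viability.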

Sequence of Androgen receptor (Homo sapiens) (P10275 whole entry, looked up): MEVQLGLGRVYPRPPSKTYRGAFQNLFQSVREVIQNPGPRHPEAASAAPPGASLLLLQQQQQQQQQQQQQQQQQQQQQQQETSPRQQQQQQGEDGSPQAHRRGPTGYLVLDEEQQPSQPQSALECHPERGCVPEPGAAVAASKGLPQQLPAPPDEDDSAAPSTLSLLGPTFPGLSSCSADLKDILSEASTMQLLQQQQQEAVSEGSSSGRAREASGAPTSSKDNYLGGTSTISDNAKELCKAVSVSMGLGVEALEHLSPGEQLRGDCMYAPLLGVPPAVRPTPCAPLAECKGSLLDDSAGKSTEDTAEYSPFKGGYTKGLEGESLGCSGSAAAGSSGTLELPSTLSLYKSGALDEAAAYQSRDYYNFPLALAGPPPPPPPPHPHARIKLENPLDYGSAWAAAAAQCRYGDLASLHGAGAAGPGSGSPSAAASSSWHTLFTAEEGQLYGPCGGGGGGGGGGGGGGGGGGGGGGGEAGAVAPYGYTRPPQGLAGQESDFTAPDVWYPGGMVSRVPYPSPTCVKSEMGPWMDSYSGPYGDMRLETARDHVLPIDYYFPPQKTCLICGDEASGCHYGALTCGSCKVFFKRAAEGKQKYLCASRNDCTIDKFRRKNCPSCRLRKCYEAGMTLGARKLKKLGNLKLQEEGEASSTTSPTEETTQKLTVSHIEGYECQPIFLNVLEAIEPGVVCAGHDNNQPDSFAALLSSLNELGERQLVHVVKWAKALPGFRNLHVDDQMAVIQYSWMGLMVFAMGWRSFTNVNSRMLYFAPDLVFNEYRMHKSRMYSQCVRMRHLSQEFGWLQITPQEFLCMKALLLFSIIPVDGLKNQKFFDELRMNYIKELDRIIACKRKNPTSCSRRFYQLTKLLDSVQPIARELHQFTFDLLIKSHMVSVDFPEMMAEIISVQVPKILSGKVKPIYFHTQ

Take `CC(N)C12CC3CC(CC(C3)C1)C2` (centres undefined): the result in [1], in assay [2], in assay [3], in assay [4], in assay [5] and in [6] was inactive. Moreover, the result in assay [7], in assay [8], in [10] and in assay [13] was inactive. The Potency entry in [9], in assay [11], in [12] and in [14] was “inactive” throughout.

On to `CCN1CCOCC1`, for which the outcome in assay [1], in assay [2], in assay [3], in [4], in assay [5] and in assay [6] was inactive. The compound was classed as inactive in [7], in assay [8], in assay [10] and in assay [13]. Further, the Potency result in [11], in assay [15], in assay [12] and in [14] was “inactive” in each case.

With `[Ca+2]`, the result in [1], in [2], in [3], in assay [4], in assay [5] and in assay [6] was inactive. Besides, the outcome in assay [7], in assay [8], in [10] and in assay [13] was inactive. Also, the Potency result in assay [9], in assay [11], in assay [12] and in [14] was “inactive” in each case.

For the compound `CCOc1ccc2nc(S(N)(=O)=O)sc2c1`, the call in assay [1], in [2], in assay [3], in [4], in assay [5] and in [6] was inactive. The call in assay [7], in [8], in assay [10] and in assay [13] was inactive. Also, the Potency entry in assay [16], in assay [15], in [12] and in assay [14] was “inactive” in each case.

As for `CCCCCCCCCCCCCCC(=O)O`, the call in [1], in [2], in [3], in assay [4], in assay [5] and in assay [6] was inactive. The call in assay [7], in assay [8], in assay [10] and in assay [13] was inactive. In assay [14], the Potency result was “inactive”.

On to `C[N+]1(C)CCCC(OC(=O)C(O)(c2ccccc2)c2ccccc2)C1` (centres undefined), for which the fluorescence, % of fluorescein in assay [1] is -0.129% [at 18.6 µM]. For the same compound, the fluorescence, % of fluorescent control in assay [2] was 0.158% [at 18.6 µM]; in assay [4], 0.023% [at 18.6 µM]; in [6], -0.0313% [at 18.6 µM]; in assay [8], -0.102% [at 18.6 µM]. Moreover, the activity change in assay [3] was -0.0354% [at 18.6 µM]. Further, in [5], the fluorescence, % of Rose Bengal is -0.11% [at 18.6 µM]. The fluorescence, % of fluorescein control in assay [7] was -0.0015% [at 18.6 µM]. Further, the Potency in assay [9] is 7.23 µM (active). Also, the result in assay [10] and in assay [13] was inactive. The Potency result in assay [15], in [12] and in [14] was “inactive” in each case.

`CC(C)(C#N)Nc1nc(Cl)nc(NC2CC2)n1`: the compound was called inactive in assay [1], in assay [2], in assay [3], in assay [4], in [5] and in [6]. For the same compound, the outcome in assay [7], in assay [8] and in assay [13] was inactive. Further, the Potency result in [9], in assay [11], in assay [15], in [12] and in assay [14] was “inactive” each time.

Consider `CC(C)CC(C)(N)C#N` (centres undefined), for which the call in [1], in [2], in assay [3], in assay [4], in assay [5] and in assay [6] was inactive. Moreover, the compound was classed as inactive in [7], in [8] and in [13]. Further, the Potency result in assay [9], in assay [15], in assay [12] and in assay [14] was “inactive” in each case.

For the compound `CCCCCCC1CCC(=O)O1` (centres undefined), the outcome in assay [1], in [2], in [3], in assay [4], in assay [5] and in assay [6] was inactive. In addition, the outcome in [7], in assay [8], in [10] and in assay [13] was inactive. For the same compound, the Potency entry in [15], in assay [12] and in assay [14] was “inactive” throughout.

Consider `CN1CCN(c2cc3c(nn2)Oc2ccccc2N3C)CC1`, for which the compound was classed as inactive in assay [1], in assay [2], in assay [3], in assay [4], in assay [5] and in assay [6]. Also, the call in [7], in assay [8], in assay [10] and in assay [13] was inactive. In addition, the Potency result in assay [11], in assay [15], in [12] and in assay [14] was “inactive” in each case.

In the case of `C[C@@H]1C[C@H]2[C@@H]3C[C@H](F)C4=CC(=O)C(Cl)=C[C@]4(C)[C@@]3(F)[C@@H](O)C[C@]2(C)[C@@]1(O)C(=O)CO`, the call in assay [1], in assay [2], in assay [3], in assay [4], in assay [5] and in assay [6] was inactive. Further, the compound was called inactive in assay [7], in assay [8], in assay [13] and in assay [19]. Moreover, the Potency in assay [9] is 0.0151 µM [inconclusive] (active); in assay [12], 29.8 µM (active); in assay [17], 3.38 µM (active); in assay [18], 0.006 µM (active). Also, the Potency entry in [14] is “inactive”.

Take `CN1CCC(=C2c3ccccc3CCc3cccnc32)CC1`: the call in assay [1], in assay [2], in assay [3], in assay [4], in [5] and in assay [6] was inactive. Besides, the result in assay [7], in [8], in [10] and in assay [13] was inactive. Besides, the Potency result in assay [15], in assay [12] and in assay [14] was “inactive” each time.

Consider `Cc1ccccc1N=C(N)N=C(N)N`, for which the compound was called inactive in [1], in [2], in [3], in assay [4], in assay [5] and in [6]. Besides, the result in assay [7], in [8], in assay [10] and in [13] was inactive. Also, the Potency entry in assay [9], in [15], in assay [12] and in assay [14] was “inactive” each time.

As to `C=CCCCCCCCCC(=O)OCC`, the compound was classed as inactive in [1], in assay [2], in [3], in [4], in assay [5] and in assay [6]. Moreover, the result in assay [7], in [8], in assay [10] and in assay [13] was inactive. In addition, the Potency entry in [15], in assay [12] and in assay [14] was “inactive” throughout.

As for `CC[N+](C)(CC)CCOC(=O)C1c2ccccc2Oc2ccccc21`, the result in assay [1], in assay [2], in assay [3], in [4], in assay [5] and in [6] was inactive. In addition, the compound was classed as inactive in [7], in assay [8], in assay [10] and in assay [13]. The Potency result in [11], in assay [15], in [12] and in assay [14] was “inactive” in each case.
